POLK inh: blocks human DNA polymerase kappa activity. purified Pol kappa, fluorescent DNA synthesis assay, 10 min. AID 588579. Potency, µM (doses to about 107 µM), for inactives: at the top dose activity, negative = inhibition, usual class: inhibitors. 0.53% of 400,000 active; also: potency is read from the fitted curve at half-maximal effect; % is scaled to controls: 0 for no effect and ±100 for the full control effect
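Pol kappa 10 nM + cpd, 15 min RT; start w/ substrate 50 nM final; fluorescence kinetic read, 0 and 10 min. Neg ctrl: buffer, no enzyme.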
PI5P4K alpha inh: inhibitors of human PI5P4K alpha. P48426. PI5P4Kalpha enzyme, ADP-Glo luminescence, 60 min; stronger effect = lower value. max response, %. 1.2% of 330,000 active; active = max response of -50% or lower; inconclusive = between -30% and -50%; inactive = -30% or higher; also: value at the top dose of about 77 µM; % is scaled to controls: 0 for no effect and ±100 for the full control effect
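qHTS, 1536-well: enzyme/substrate mix, compound by pin tool, 5 microM ATP final; RT 60 min; ADP-Glo reagents 1 (45 min) then 2 (30 min); luminescence.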
Pol beta inh: inhibitors of human DNA polymerase beta; Pol beta primer extension/strand displacement, fluorescence kinetic; Potency, µM (titrated, usually from 114 µM), for inactives: at the highest dose activity change, negative = inhibition, usual class: inhibitors; 1.3% of 340,000 active; also: potency is read from the fitted curve at half-maximal effect; % is scaled to controls: 0 for no effect and ±100 for the full control effect
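Values derive from four-parameter Hill fits of normalized kinetic data: reads at 0 and 10 min following addition of 50 nM substrate to 10 nM Pol beta preincubated 15 min with compound.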
Pol iota inh: inhibitors of human DNA polymerase iota. Q9UNA4. Pol iota fluorescent replication assay, 10 min. Potency, µM (titrated, usually from 115 µM), inactives show at the highest dose activity, negative = inhibition, most hits filed as inhibitors. 1% of 390,000 active. AID 588590; also: potency is read from the fitted curve at half-maximal effect
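Pol iota at 10 nM preincubated 15 min with compounds at room temperature; reaction started with fluorescent substrate, 50 nM final. Fluorescence read kinetically at 0 and 10 min; buffer-only wells as negative control.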
POLH inh: DNA polymerase eta (human) inhibition | recombinant Pol eta, fluorescent DNA replication assay | Potency, µM (top dose mostly 114 µM), inactives show top-dose activity change, negative = inhibition, hits mostly inhibitors | 1.2% of 390,000 active | AID 588591 | Q9Y253; also: potency is read from the fitted curve at half-maximal effect; % is scaled to controls: 0 for no effect and ±100 for the full control effect
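Fluorescent replication assay: 50 nM final substrate added after a 15 min room-temperature compound preincubation with 10 nM enzyme. Signal taken at 0 min and again at 10 min.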
PI4K2A block: blocks human PI4K2A kinase activity; purified PI4K2A, ADP-Glo luminescence, 1 h; stronger effect = lower value; activity change, negative = inhibition, % at 76.9 µM; 0.13% of 420,000 active; AID 1346378; in the data active = activity change below about -50%; inconclusive = mostly about -30% to -49%;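 also: -100% = wells without enzyme as full effect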
Target sequence (Q9BTU6 whole entry, looked up): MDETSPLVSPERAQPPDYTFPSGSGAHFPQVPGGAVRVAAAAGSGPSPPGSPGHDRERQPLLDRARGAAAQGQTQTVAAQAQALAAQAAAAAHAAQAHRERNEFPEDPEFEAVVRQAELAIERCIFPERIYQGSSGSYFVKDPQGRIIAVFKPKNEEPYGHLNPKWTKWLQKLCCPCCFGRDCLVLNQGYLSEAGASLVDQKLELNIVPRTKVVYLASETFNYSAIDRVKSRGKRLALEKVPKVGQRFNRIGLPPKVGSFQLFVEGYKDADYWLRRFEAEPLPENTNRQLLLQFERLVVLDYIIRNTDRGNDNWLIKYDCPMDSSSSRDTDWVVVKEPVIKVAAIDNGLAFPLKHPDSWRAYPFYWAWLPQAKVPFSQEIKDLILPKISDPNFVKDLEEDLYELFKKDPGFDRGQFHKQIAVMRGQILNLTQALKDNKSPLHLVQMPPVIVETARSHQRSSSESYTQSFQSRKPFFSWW
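In this quantitative HTS, ADP production by PI4K2A was quantified luminescently after 1 h at ambient temperature; 100 microM adenosine served as plate-quality control.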
Numbers without * were called inactive; ? = inconclusive; / = no result given; ! = repeats disagree; [ ] = another dose, or the depositor's remark. In the library only some 2.8% were active in any assay of this set; here they are far more common. Unless noted, calls follow the shape of the dose curve; as a rule, active = well fitted inhibition curve with a large enough effect; inconclusive = small, poorly fitted or top-dose-only effect, or another doubt; inactive = no such curve, though single readings can be large or run the other way.

SMILES | POLK inh | PI5P4K alpha inh | Pol beta inh | Pol iota inh | POLH inh | PI4K2A block
O=Cc1[nH]c2ccccc2c1N(C(=O)CCl)c1ccccc1 | -11.1% | -19.2 | -10.5% | ? | 20µM* | 7.8
COc1cc(OC)c2c(O)c3c(c(-c4c5c(c(O)c6c(OC)cc(OC)cc46)CO[C@@H](C)[C@H]5O)c2c1)[C@H](O)[C@H](C)OC3 | 39.8µM* | -90.2* | 35.5µM* | ? | 20µM* | ?
Cc1cccc(Nc2nn3c(=O)c4cc5c(cc4nc3s2)OCO5)c1 | -7.7% | / | 3.16µM* | -2.4% | -4.7% | -1.8
CCc1ccc(OCC(=O)N(Cc2ccc(OC)cc2)C2CCS(=O)(=O)C2)cc1 (stereo not drawn) | -7.0%[60.1 µM] | / | 1.9% | 17.6% | -22.5% | 0.4
CCn1c(=O)cc(OCC(=O)NCc2ccc(C)o2)c2ccccc21 | -16.4% | / | 12.0% | -16.5% | -1.2% | -0.4
O=C(O)/C=C/C(=O)Nc1ccc(Cl)c(C(=O)O)c1 | -29.7% | -21.4 | ? | ? | 44.7µM* | -0.8
CCn1c2ccccc2c2cc(NC(=O)COC(=O)c3ccc(C)cc3)ccc21 | / | / | / | / | / | -5.1
COc1ccc(/C=N/NC(=O)c2ccc(Br)cc2)cc1Cn1cc(Cl)cn1 | -10.9% | -0.1 | ? | 50.1µM* | ? | -3.2
CCN1/C(=C\c2ccc3cc(C)ccc3[n+]2CC)Sc2cc(C)c(C)cc21 | -28.7% | -11.8 | 50.1µM* | / | ? | 0.1
COc1ccc(C(=O)N2CCN(Cc3cc(OC)ccc3OC)CC2)cc1 | 4.0% | -0.1 | 24.6% | 30.4% | ? | -2.1
COC(=O)C1CN(CC(C)C)CCS(=O)(=O)N1Cc1ccc(Cl)cc1 (stereo not drawn) | / | / | / | / | / | -2.9
Cc1c(NC(=O)C(C)OC(=O)c2cccnc2Cl)c(=O)n(-c2ccccc2)n1C (stereo not drawn) | 5.1% | -1.0 | / | 79.4µM* | -9.2% | -19.9
Nc1ccc(-c2nc3ccccc3[nH]2)cc1 | -0.6% | -0.5 | ? | 23.4% | -20.5% | -7.9
Cc1cn2c(=O)cc(COC(=O)COc3ccccc3C)nc2s1 | -16.4% | / | ? | -3.7% | -14.4% | 4.7
COc1ccc2cc3[n+](cc2c1O)CCc1cc2c(cc1-3)OCO2 | / | ? | / | / | / | -52.3*
CCCN1CCCc2cc(CN)ccc21 | 0.2% | / | 10.4% | 3.16µM* | 89.1µM* | ?
[O-][n+]1onc2c1CCC(=N/O)/C2=N\Nc1ccccc1 | / | / | 39.8µM* | / | / | /
CCOC(=O)/C(C#N)=C\c1ccc(OC)c(OC)c1 | 2.2% | 2.1 | 4.8% | 63.6% | -4.0% | 5.2
O=c1cc(O)c2c(=O)n(Cc3ccccc3)c3ccccc3c2o1 | -8.0% | -19.6 | 25.1µM* | ? | ? | 1.6
COc1cccc(/C=C2/C(=O)NN(c3ccc(Br)cc3)C2=O)c1O | -25.2% | -7.4 | ? | 28.7% | 79.4µM* | -2.5
CC1=NN(c2cc(Cl)c(S(=O)(=O)O)cc2Cl)C(=O)C1 | ? | 1.1 | / | ? | 22.4µM* | -16.6
Nc1c(-c2nc(-c3ccccc3)no2)nnn1CC(=O)Nc1cccc(F)c1 | -3.5% | / | 14.1µM* | 10.9% | -25.6% | -12.0
N#Cc1ccccc1NC(=O)CSc1ncn[nH]1 | 5.7% | / | 11.7% | -17.8% | -11.4% | 5.1
COc1ccccc1NS(=O)(=O)c1cc(NC(=O)c2ccc(NC(C)=O)cc2)ccc1N1CCOCC1 | -4.2% | -23.6 | / | 13.1% | -24.8% | -1.3
N#C/C(=C/c1cn[nH]c1-c1cccc(Br)c1)C(=O)O | 7.5% | ? | -23.2% | -27.2% | -13.9% | -5.2
N=C1S/C(=C\c2ccccc2F)C(=O)N1c1ccc(F)cc1 | -0.5% | -6.4 | 32.6% | 18.8% | -18.2% | 3.0
CCC(=O)N(CCC(c1ccco1)C(C)C)Cc1ccccc1 (stereo not drawn) | -8.4% | -2.9 | 3.0% | 136.6% | -22.5% | -22.0
COc1ccc(NC(=O)CCS(=O)(=O)c2ccc3c(c2)oc(=O)n3C)cc1 | -24.1% | -28.4 | ? | 50.1µM* | ? | -0.2
COc1ccc(-c2ccc3c(c2)S(=O)(=O)c2cccc(C(=O)NCCOc4ccccc4Cl)c2C3=O)cc1OC | -10.7% | -6.1 | / | 12.7% | ? | -3.9

Compound activity (PubChem BioAssay)
